From PubChem BioAssay (NCATS)
Values without a mark were called inactive. Results filed as inconclusive are left out. A call without a number means that no potency is given here. Calls of active or inactive are those of the source. The call rests on the fitted dose curve; in most records, active means well fitted curve in the direction sought with a large enough effect; inconclusive means small, poorly fitted or top-dose-only effect, or another doubt; inactive means no such curve, though single readings can be large; an effect the other way counts as inactive or inconclusive.

How the values were obtained:
[1] = system: Zika virus NS2B-NS3 protease (linked construct); test: Primary screen NINDS Rhodamine qHTS for Zika virus inhibitors (AID 1347160); further: potency means the concentration at half of the fitted maximal effect; nearly all actives have a fitted effect of over 55% in size
Summary of the method: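 Aprotinin served as in-plate control. Conditions: 25 nM linked NS2B-NS3, pH 8.0 Tris buffer, titrated compounds, 15 min preincubation and 15 min reaction with 1.5 microM Rhod110 substrate at room temperature.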

[2] = OV-KATE Cancer Cell Toxicity qHTS against the NCATS CANVASS Library (AID 1347345)
Summary of the method: (§1)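 Per well, 1000 cells; exposure 72 h with compound at 11 final concentrations; readout CellTiter-Glo luminescence.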

[3] = OV-SAHO Cancer Cell Toxicity qHTS against the NCATS CANVASS Library (AID 1347348); further: nearly all actives have a fitted effect of over 55% in size; further: potency means the concentration at half of the fitted maximal effect
Summary of the method: as §1

[4] = U-118MG Cancer Cell Toxicity qHTS against the NCATS CANVASS Library (AID 1347351); further: potency means the concentration at half of the fitted maximal effect
Summary of the method: as §1

[5] = HEK293 18hr Apoptosis Induction qHTS against the NCATS CANVASS Library (AID 1347357)
Summary of the method: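 Caspase-3/7 luminescence (DEVD substrate, Caspase-Glo) after 18 h compound exposure of HEK293 cells, 500 cells/well; 11-point series; doxorubicin titration as control.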

[6] = HPAF-II 12hr Apoptosis Induction qHTS against the NCATS CANVASS Library (AID 1347358)
Summary of the method: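 Twelve-hour compound exposure of HPAF-II cells in DMEM with 10% FBS, then luminescent Caspase-Glo 3/7 detection after 15 min at room temperature; doxorubicin control.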

[7] = HEK293 12hr Apoptosis Induction qHTS against the NCATS CANVASS Library (AID 1347361)
Summary of the method: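 500 HEK293 cells/well; cpds pin-transferred, 11-pt conc series; 12 h, 37 degrees C/5% CO2; Caspase-Glo 3/7 added, 15 min RT dark; luminescence.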

[8] = target: Luciferin 4-monooxygenase (Photinus pyralis) (UniProt P08659); test: Firefly luciferase counterscreen qHTS: Assay Interference Panel against the NCATS CANVASS Library (AID 1347363); further: series mostly up to about 57 µM
Chain of Luciferin 4-monooxygenase (Photinus pyralis) (P08659 whole entry, looked up): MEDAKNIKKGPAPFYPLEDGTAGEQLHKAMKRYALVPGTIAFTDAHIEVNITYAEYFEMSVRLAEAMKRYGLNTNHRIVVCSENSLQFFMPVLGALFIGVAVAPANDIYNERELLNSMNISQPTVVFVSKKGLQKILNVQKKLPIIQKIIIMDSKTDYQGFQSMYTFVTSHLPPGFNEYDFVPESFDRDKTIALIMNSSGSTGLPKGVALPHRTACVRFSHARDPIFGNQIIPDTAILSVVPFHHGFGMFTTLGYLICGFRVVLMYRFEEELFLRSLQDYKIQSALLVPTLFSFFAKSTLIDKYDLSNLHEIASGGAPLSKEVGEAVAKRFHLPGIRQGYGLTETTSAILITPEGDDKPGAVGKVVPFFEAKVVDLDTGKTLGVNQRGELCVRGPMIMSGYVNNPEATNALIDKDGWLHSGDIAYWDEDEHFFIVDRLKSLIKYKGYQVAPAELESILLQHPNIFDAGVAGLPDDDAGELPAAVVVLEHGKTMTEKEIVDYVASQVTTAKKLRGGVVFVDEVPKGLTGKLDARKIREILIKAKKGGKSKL
Summary of the method: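 Purified P. pyralis luciferase was added to compounds (11-point series) preincubated 15 min at room temperature with substrate containing 0.013 mM D-luciferin and 0.013 mM ATP; luminescence was read after 5 min.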

[9] = qHTS for Hypoxia signaling pathway (HIF-1) antagonists against the NCATS CANVASS Library (AID 1347374); further: nearly all actives have a fitted effect of over 60% in size; further: potency means the concentration at half of the fitted maximal effect
Summary of the method: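 Beta-lactamase reporter under HRE control in ME-180 cells; CoCl2 stimulus (60 uM solution as added), compounds 11-pt qHTS, 17 h 37C. CCF4 dye 2 h RT, 460/530 nm emission. CellTiter-Glo viability in same wells.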

[10] = qHTS for Antimalaria activity screened against the NCATS CANVASS Library (AID 1347380); further: nearly all actives have a fitted effect of over 40% in size; further: potency means the concentration at half of the fitted maximal effect
Summary of the method: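 Measures proliferation or cytotoxicity against Dd2 blood stages in 72 h cultures, 11-point qHTS dosing, with SYBR Green fluorescence as read-out; dihydroartemisinin titration served as control.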

[11] = qHTS for activators of Nrf2/ARE signaling pathway screened against the NCATS CANVASS Library (AID 1347391); further: nearly all actives have a fitted effect of over 60% in size; further: potency means the concentration at half of the fitted maximal effect
Summary of the method: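 Activation of Nrf2/ARE was scored in ARE-bla HepG2 cells after 16 h compound exposure using CCF4 beta-lactamase fluorescence ratio readings.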

[12] = qHTS for inhibitors of Wild type Zika virus screened against the NCATS CANVASS Library (AID 1347396);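 further: ATP luminescence of surviving cells so rescue from viral cell killing; series mostly up to about 46 µM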
Summary of the method: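 Vero 766 cells, 1000/well, o/n attach; cpds pin-transferred (11-pt qHTS); WT Zika added; 72 h, 37C, 5% CO2; CellTiter Glo lumi. Uninfected + vehicle = 100% inhibition.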

[13] = Viability qHTS for inhibitors of the SERCaMP assay screened against the NCATS CANVASS Library (AID 1347400); further: nearly all actives have a fitted effect of over 70% in size; further: potency means the concentration at half of the fitted maximal effect
Summary of the method: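 Measures loss of viability in SERCaMP reporter SH-SY5Y cells treated for 48 h with compounds; luminescent ATP detection by CellTiter-Glo.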

[14] = Redox Reaction Profiling qHTS: Assay Interference Panel against the NCATS CANVASS Library (AID 1347401)
Summary of the method: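 Quantitative HTS over an 11-point series was run in HEPES pH 7.3 with 50 mM NaCl, 200 uM DTT and 5 uM resazurin. Initial and 15-min resorufin fluorescence readings were taken.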

[15] = SW1088 Cancer Cell Toxicity qHTS against the NCATS CANVASS Library (AID 1347350); further: nearly all actives have a fitted effect of over 75% in size; further: potency means the concentration at half of the fitted maximal effect
Summary of the method: as §1

[16] = A2780 Cisplatin Sensitive Ovarian Cancer Cell Toxicity qHTS against the NCATS CANVASS Library (AID 1347353); further: nearly all actives have a fitted effect of over 60% in size; further: potency means the concentration at half of the fitted maximal effect
Summary of the method: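 Quantitative HTS format: eleven compound concentrations applied to pre-seeded cells, 72 h incubation at 37 °C, then ATP detection by luminescence.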

[17] = KB-8-5-11 Cancer Cell Toxicity qHTS against the NCATS CANVASS Library (AID 1347364); further: nearly all actives have a fitted effect of over 75% in size; further: potency means the concentration at half of the fitted maximal effect
Summary of the method: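 Luminescent ATP signal (CellTiter-Glo, 10 min at room temperature) measured cell survival of KB-8-5-11 after 72 hr compound treatment. For confirmation, the cells were also grown with 1uM tariquidar.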

[18] = SDT Cancer Cell Toxicity qHTS against the NCATS CANVASS Library (AID 1347365); further: nearly all actives have a fitted effect of over 60% in size; further: potency means the concentration at half of the fitted maximal effect
Summary of the method: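 Canine SDT glioma cell toxicity was scored by ATP-dependent luminescence after a 72 hr incubation with an 11-point compound series.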

[19] = UWB1.289-WTBRCA1 Cancer Cell Toxicity qHTS against the NCATS CANVASS Library (AID 1347354)
Summary of the method: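 Using an ATP-based luminescent reagent after three days of treatment, toxicity is scored across an eleven-concentration range in wells holding 1000 cells each.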

[20] = MCF7 Cancer Cell Toxicity qHTS against the NCATS CANVASS Library (AID 1347369)
Summary of the method: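 Luminescent ATP signal (CellTiterGlo) served as the cytotoxicity read-out after MCF7 breast cancer cells had been incubated 72 hr at 37C with natural products in an 11-point titration.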

| Compound | Potency [1] | Potency [2] | Potency [3] | Potency [4] | Potency [5] | Potency [6] | outcome [7] | Potency [8] | Potency [9] | Potency [10] | Potency [11] | outcome [12] | Potency [13] | Potency [14] | Potency [15] | Potency [16] | Potency [17] | Potency [18] | Potency [19] | Potency [20] |
| --- | --- | --- | --- | --- | --- | --- | --- | --- | --- | --- | --- | --- | --- | --- | --- | --- | --- | --- | --- | --- |
| O=c1cc(-c2ccc(O)c(O)c2)oc2cc(O[C@@H]3O[C@H](CO)[C@@H](O)[C@H](O)[C@H]3O)cc(O)c12 | 17.5 µM (active) | inactive | 16.7 µM (active) | inactive | inactive | inactive | inactive | inactive | inactive | 0.236 µM (active) | inactive | inactive | inactive | inactive | – | – | – | – | – | – |
| CC(=O)Oc1cc2c(c(OC(C)=O)c1C1CCc3cc(Cl)c(Cl)n31)C(=O)n1c-2cc(Cl)c1Cl (centres undefined) | 3.92 µM (active) | – | 7.47 µM (active) | 13.3 µM (active) | inactive | – | inactive | – | 3.34 µM (active) | – | inactive | – | 42.8 µM (active) | – | 4.73 µM (active) | 11.8 µM (active) | 14.8 µM (active) | 10.5 µM (active) | – | – |
| CC(=O)O[C@H]1c2ccccc2-c2c3c(cc4c2[C@@H]1N(C(C)=O)CC4)OCO3 | 55.3 µM (active) | inactive | – | inactive | inactive | inactive | inactive | – | inactive | inactive | 8.31 µM (active) | inactive | – | inactive | 26.6 µM (active) | – | – | inactive | inactive | – |
| COC(=O)[C@]1([C@H]2CCC(=O)O2)CC(=O)c2c(O)cc(C)cc2O1 | – | inactive | inactive | inactive | inactive | – | inactive | inactive | inactive | – | inactive | inactive | inactive | inactive | inactive | inactive | inactive | inactive | inactive | – |
| CO[C@H]1/C=C/CCCCC(=O)O[C@@H](/C(C)=C/[C@H](C)C(=O)C[C@H](O)CC2CC(=O)NC(=O)C2)[C@@H](C)C1 | 49.3 µM (active) | – | – | – | inactive | inactive | inactive | inactive | 7.47 µM (active) | 9.41 µM (active) | 16.6 µM (active) | inactive | – | – | inactive | 4.69 µM (active) | inactive | 4.69 µM (active) | – | – |
| O=Cc1ccc2n1C[C@]1(C[C@H](O)[C@@H](CO)O1)OC2 | – | inactive | inactive | inactive | inactive | inactive | inactive | – | inactive | inactive | inactive | inactive | inactive | inactive | inactive | inactive | inactive | inactive | inactive | inactive |
| CC(CCC[C@]1(C)C(=O)C=C[C@@]23C[C@]4(C)O[C@@H](C[C@@H]4[C@H]2O)C31)C(=O)O (some centres undefined) | – | inactive | inactive | inactive | inactive | inactive | inactive | – | inactive | – | inactive | inactive | inactive | – | inactive | inactive | inactive | inactive | inactive | inactive |
| CC(=O)c1c(C)cc2c(c1O)C(=O)c1c(O)cc(O)cc1C2=O | – | inactive | inactive | inactive | inactive | inactive | inactive | inactive | inactive | inactive | inactive | inactive | inactive | inactive | inactive | inactive | inactive | inactive | inactive | inactive |
| CC(C)=CCC/C(C)=C/Cc1cc([C@@H]2CC(=O)c3c(cc(O)c(CC=C(C)C)c3O)O2)ccc1O | 6.97 µM (active) | – | – | inactive | inactive | inactive | inactive | inactive | – | 16.7 µM (active) | 20.9 µM (active) | inactive | inactive | inactive | 14.9 µM (active) | inactive | inactive | inactive | inactive | inactive |
| C[C@@]1(CCC(=O)Nc2c(O)ccc(C(=O)O)c2O)C(=O)C=C[C@]23C[C@H]4C[C@H](O[C@@]4(C)C2)C31 (some centres undefined) | – | inactive | inactive | inactive | inactive | inactive | inactive | – | inactive | – | inactive | inactive | inactive | inactive | inactive | inactive | inactive | inactive | inactive | inactive |
| C/C=C/C(=O)C1(O)CC2CC(C(=O)O)CC(C)C2C1C1=C2C(=O)NC(=O)C2=C(CCCCC)C(C)O1 (centres undefined) | 49.3 µM (active) | – | – | – | inactive | inactive | inactive | inactive | 5.94 µM (active) | inactive | 1.17 µM (active) | – | – | – | 7.49 µM (active) | 8.33 µM (active) | inactive | 16.6 µM (active) | – | inactive |
